# According to PubChem BioAssay (NCATS):
# Inconclusive results are not listed. Where a call stands in place of a potency, no number is given. Calls of active or inactive are those of the source. Calls follow the shape of the dose curve; as a rule, active = well fitted inhibition curve with a large enough effect; inconclusive = small, poorly fitted or top-dose-only effect; inactive = flat fitted curve, though single readings scatter.
# Test system: CP286
# Experiment: qHTS profiling for inhibitors of Plasmodium falciparum proliferation (AID 504749); also: nearly all actives have a fitted effect of over 60% in size
# Settings: P. falciparum in erythrocytes, SYBR Green DNA, 72 h; series mostly up to 28.7 µM
# Outline: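 SYBR Green fluorescence (ex 485 nm, em 535 nm) reports parasite DNA after 72 h compound exposure of infected red cells at 0.3% parasitemia, 2.5% hematocrit; signal normalized to 0.29 uM artemisinin and vehicle wells.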
# Potency is read from the fitted curve at half-maximal effect.
row,SMILES,Potency
1,CCCCCCCCCCCCCCCC(=O)OC[C@H](O)[C@H]1OC[C@@H](O)[C@@H]1O,inactive
2,CCCCC(=O)OCC(=O)[C@]1(O)Cc2c(O)c3c(c(O)c2[C@H](OC2CC(NC(=O)C(F)(F)F)C(O)C(C)O2)C1)C(=O)c1c(OC)cccc1C3=O (stereo not given in full),1.58 µM (active)
3,C[C@H]1OC(OC2C(O)[C@@H](O)C(OC3C(O)[C@@H](O)C(O)O[C@@H]3CO)O[C@@H]2CO)[C@H](O)C(O)C1N[C@H]1C=C(CO)[C@@H](O)[C@H](O)C1O (stereo not given in full),inactive
4,CCN(CC)CC(=O)Nc1c(C)cc(C)cc1C,inactive
5,CC(=O)N[C@H]1[C@H](O[C@@H]2c3ccc(c(Cl)c3)Oc3cc4cc(c3O[C@@H]3O[C@H](CO)[C@@H](O)[C@H](O)C3C)Oc3ccc(cc3Cl)C[C@H]3NC(=O)[C@@H](N)c5ccc(O)c(c5)Oc5cc(O)cc(c5)[C@H](NC3=O)C(=O)N[C@H]4C(=O)N[C@H]3C(=O)N[C@@H]2C(=O)N[C@@H](C(=O)O)c2cc(O)cc(O[C@H]4O[C@H](CO)[C@@H](O)C(O)[C@@H]4O)c2-c2cc3ccc2O)O[C@H](CO)[C@@H](O)[C@@H]1O (stereo not given in full),inactive
6,NC(=O)c1ncn(C2OC(CO)C(O)C2O)c1N (stereo not given),inactive
7,C[C@H]1[C@@H](OC(=O)CCC(=O)O)OC2OC3(C)CC[C@H]4[C@H](C)CC[C@@H]1[C@@]24OO3 (stereo not given in full),0.01 µM (active)
8,CC1(Cn2ccnn2)[C@H](C(=O)O)N2C(=O)C[C@H]2S1(=O)=O (stereo not given in full),inactive
9,CN(C)CC/C=C1\c2ccccc2COc2ccc(CC(=O)O)cc21,inactive
10,CCCC(=O)O[C@]1(C(=O)COC(C)=O)CC[C@H]2C3C[C@H](F)C4=CC(=O)C=CC4(C)[C@@]3(F)[C@@H](O)CC21C (stereo not given in full),inactive
11,OCCN1CC(O)C(O)C(O)C1CO (stereo not given),inactive
12,COc1cc2c(cc1O)CCN[C@@]21CS[C@H]2c3c(OC(C)=O)c(C)c4c(c3C(COC1=O)N1C2C2c3c(cc(C)c(OC)c3O)CC([C@@H]1O)N2C)OCO4 (stereo not given in full),0.0003 µM (active)
13,CC(CCC(=O)O)C1CCC2C3C(=O)C[C@@H]4CC(=O)CC[C@@]4(C)C3CC(=O)[C@]12C (stereo not given in full),inactive
14,C[n+]1c2cc(N)ccc2cc2ccc(N)cc21,0.178 µM (active)
15,O=C(OC[C@@H]1O[C@@](O)(COC(=O)c2cccnc2)[C@H](OC(=O)c2cccnc2)[C@H]1OC(=O)c1cccnc1)c1cccnc1,inactive
16,O=[N+]([O-])O[C@H]1CO[C@H]2[C@@H]1OC[C@H]2O,inactive
17,COc1cccc(OC)c1C(=O)NC1C(=O)N2C1SC(C)(C)C2C(=O)O (stereo not given),inactive
18,NC[C@@H]1O[C@H](OC2[C@@H](CO)O[C@@H](OC3[C@H](O)[C@H](N)C[C@H](N)[C@H]3OC3O[C@H](CO)[C@@H](O)[C@H](O)[C@@H]3N)[C@H]2O)C(N)[C@H](O)[C@@H]1O (stereo not given in full),inactive
19,Cc1ccc(S(=O)(=O)NC(=O)NC(C)Cc2ccccc2)cc1 (stereo not given),inactive
20,OCCOC[C@H]1O[C@H](OCCO)[C@H](OCCO)[C@@H](OCCO)[C@@H]1OCCO (tested in a mixture with another compound),inactive

row,SMILES,Potency
1,C[S+](C)CC[C@H](N)C(=O)O,inactive
2,CC[C@@H]1/C=C(\C)C[C@H](C)C[C@H](OC)[C@H]2O[C@@](O)(C(=O)C(=O)N3CCCC[C@H]3C(=O)O[C@H](/C(C)=C/[C@@H]3CC[C@H](Cl)[C@H](OC)C3)[C@H](C)[C@@H](O)CC1=O)[C@H](C)C[C@@H]2OC,inactive
3,NC(=O)C1CC2(NC(=O)NC2=O)c2cc(F)ccc2O1 (stereo not given),inactive
4,CN1[C@@H]2CC[C@@H]1CC(OC(=O)[C@H](CO)c1ccccc1)C2 (stereo not given in full),inactive
5,CC[C@@]1(O)C[C@H](O[C@H]2C[C@@H](N(C)C)[C@@H](O[C@H]3C[C@@H](O)[C@@H](O[C@H]4CCC(=O)[C@@H](C)O4)[C@@H](C)O3)[C@@H](C)O2)c2c(cc3c(c2O)C(=O)c2c(O)cccc2C3=O)[C@H]1C(=O)OC,0.0398 µM (active)
6,CCCCCCCCCCCC(=O)OCC(O)C1OCC(O)C1O (stereo not given),inactive
7,C/C1=C2/[N-]C(C(CC(N)=O)[C@@]2(C)CCC(=O)NCC(C)OP(=O)([O-])O[C@H]2[C@@H](O)[C@@H](n3cnc4cc(C)c(C)cc43)O[C@@H]2CO)[C@]2(C)N=C(/C(C)=C3N=C(/C=C4N=C1C(CCC(N)=O)C\4(C)C)[C@@H](CCC(N)=O)[C@]\3(C)CC(N)=O)[C@@H](CCC(N)=O)[C@]2(C)CC(N)=O.CC(=O)O.[Co] (stereo not given in full),inactive
8,CC1(C)OC[C@@H]2O[C@@]3(C(=O)O)OC(C)(C)O[C@@H]3[C@@H]2O1,inactive
9,Cc1ccccc1N1C(=O)c2cc(N)ccc2N/C1=C\F,inactive
10,CCC(C(=O)O)C1OC(C(C)C(O)C(C)C(=O)C(CC)C2OC3(C=CC(O)C4(CCC(C)(C5CCC(O)(CC)C(C)O5)O4)O3)C(C)CC2C)C(C)CC1C (stereo not given),0.141 µM (active)
11,O=C1C(I)=CC(=C(c2cc(I)c(O)c(I)c2)c2ccccc2C(=O)O)C=C1I,inactive
12,NC(=O)NC(CCC(=O)O)C(=O)O (stereo not given),inactive
13,COC1CC2CCC(C)[C@](O)(O2)C(=O)C(=O)N2CCCCC2C(=O)OC(C(C)CC2CCC(O)C(OC)C2)CC(=O)C(C)/C=C(/C)C(O)C(OC)C(=O)C(C)CC(C)C=CC=C/C=C\1C (stereo not given in full),4.47 µM (active)
14,CC(=O)OCC(=O)[C@@]1(O)CCC2C3C[C@H](C)C4=CC(=O)C=CC4(C)C3C(O)CC21C (stereo not given in full),inactive
15,CN[C@H](C)CCC=C(C)C,0.398 µM (active)
16,CC1(C)C2CC[C@]1(C)[C@@H](O)C2,inactive
17,OCC1O[C@H](Oc2ccc(O)cc2)C(O)C(O)C1O (stereo not given in full),inactive
18,Nc1nc(F)nc2c1ncn2[C@@H]1O[C@H](CO)[C@@H](O)[C@H]1O,inactive
19,CC1OC(OC2CCC3(C)C(CCC4C3CC(O)C3(C)C(C5=CC(=O)OC5)CCC43O)C2)CC(O)C1OC1CC(O)C(OC2CC(O)C(OC3OC(CO)C(O)C(O)C3O)C(C)O2)C(C)O1 (stereo not given),inactive
20,CC1OC(OCC2OC(Oc3c(-c4ccc(OCCO)c(OCCO)c4)oc4cc(OCCO)cc(O)c4c3=O)C(O)C(O)C2O)[C@@H](O)C(O)C1O (stereo not given in full),inactive
